In all, about 410,000 compounds went through this assay and about 1,200 (0.29%) were called active. Not shown: some 2% with an inconclusive outcome. What follows is part of a selection rich in actives, with near analogues and random picks from the rest. Unmarked numbers belong to inactive results. Calls come from the whole dose curve; as a rule, active = well fitted activation curve with a large enough effect; inconclusive = small, poorly fitted or top-dose-only effect; inactive = flat fitted curve, though single readings scatter.
Assay: qHTS of Nrf2 Activators; note: nearly all actives have a fitted effect of over 65% in size; for activation: % of control where 0% means no effect
Details: AREc32 ARE-luciferase reporter (MCF7-derived line), luminescence, 24 h; series mostly up to 46.1 µM; activation: at the top concentration
Description: Many diseases have some form of oxidative stress injury and ties to inflammation, causing a host of problems for the patient. The antioxidant response element (ARE) plays an important role in alleviating the harmful effects of oxidative stress. The antioxidant response element (ARE) is a transcriptional regulatory element involved in the activation of genes coding for a number of antioxidant proteins and detoxifying enzymes. These enzymes work in concert to protect tissues from oxidative insults and chemical toxicities in human hepatocytes and immune cells. The protective effects of ARE activation are primarily triggered through Nrf2 (NF-E2-related factor) binding to and activating AREs. It is known that Nrf2 controls the production of over 250 antioxidant and detoxification proteins (Hu et al., 2006), thereby protecting tissues by increasing cellular antioxidant content and suppressing inflammatory signaling pathways. The transcription factor Nrf2 is a central link between oxidative chemicals, such as phenolic antioxidants and electrophilic compounds, and the activation of ARE. Nrf2 levels are constitutively low as a consequence of its interaction with Keap1, which targets its degradation (Zipper and Mulcahy, 2002). Electrophiles react with key cysteine residues in Keap1, releasing Nrf2 and allowing its translocation to the nucleus. Once within the nucleus, Nrf2 complexes with coactivators such as p300, and binds to the AREs to induce gene transcription of cytoprotective enzymes, resulting in the prevention of toxicity. Activation of Nrf2 protects tissues by increasing cellular antioxidant content and suppressing inflammatory signaling pathways. Identifying novel and potent Nrf2 activators by using the AREc32 cell line to detect ARE activation by small molecules will lead to the identification and development of probes to study protective pathways in multiple tissues. These specific probes are essential to study the ARE pathway, and eventually to determine whether this pathway does activate genes that could protect against a host of diseases, including cardiovascular diseases, obesity, diabetes, Alzheimer's, and Parkinson's disease.
This project's aim is to identify novel and potent Nrf2 activators by using the AREc32 cell line to detect ARE activation by small molecules, which will lead to the identification and development of probes to study the ARE pathway.
NIH Chemical Genomics Center [NCGC]
NIH Molecular Libraries Probe Centers Network [MLPCN]
Assay Submitter (PI): Curtis Klaassen, University of Kansas Medical Center
5 uL of 1000 cells/well of AREc32_Fluc cells are seeded into 1536-well plate in OPTI-MEM medium with 5% FBS. The plates are incubated overnight at 37 deg C with 5% CO2. Then through pin tool transfer, 23 nL of compounds are added to each well before a 24 hr incubation at 37 deg C with 5% CO2. After the addition of 2.5 uL of Steady-Glo. the plates are kept at RT for 30 min, before they are read on the ViewLux.
For CCNc1nc2[nH]c(=O)c3c(c2s1)OC(N)=C(C#N)C3c1cccs1 (stereo not given), the “activation” value was 2.92%. With Cc1ccc(-n2c(/C=C/c3cccc(C(F)(F)F)c3)nc3ccccc3c2=O)cc1 the “activation” value was 3.6%. In the case of N#CC1=C(N)Oc2c(c(=O)oc3ccccc23)C1c1ccccc1OC(=O)c1cccs1 (stereo not given), the Potency is reported as 11.2 µM (active). For COc1ccc(C2C=C(C)Oc3c2c(=O)oc2ccccc32)cc1OC (stereo not given), the “activation” value was -1.49%. In the case of Cc1cccc(Cn2cccc(C(=O)Nc3ccc4c(c3)OCCO4)c2=O)c1, the “activation” value is reported as -0.518%.

Source: PubChem BioAssay AID624171 (National Center for Advancing Translational Sciences (NCATS), 2012)
Potency is the fitted concentration of half-maximal effect.
